# Screens from PubChem BioAssay.
# Compounds with a hit are over-represented: about 2.4% of the library has one in this group of screens.
# Anthrax LT inh – anthrax lethal toxin internalization inhibition; Cells, anthrax lethal toxin internalization, FRET ratio (460/530); Potency, µM (doses to about 40 µM), actives largely listed as inhibitors; actives 0.67% (n = 70,000); AID 912; also: nearly all actives have a fitted effect of over 50% in size
# AmpC det inh – blocks E. coli AmpC beta-lactamase in presence of detergent; actives 0.09% (n = 71,000); Potency, µM (titrated, usually from 28.7 µM); purified AmpC, nitrocefin hydrolysis with detergent; P00811; AID 584; active = well fitted curve in the direction sought with a large enough effect; inconclusive = small, poorly fitted or top-dose-only effect
# Target sequence (P00811 whole entry, looked up): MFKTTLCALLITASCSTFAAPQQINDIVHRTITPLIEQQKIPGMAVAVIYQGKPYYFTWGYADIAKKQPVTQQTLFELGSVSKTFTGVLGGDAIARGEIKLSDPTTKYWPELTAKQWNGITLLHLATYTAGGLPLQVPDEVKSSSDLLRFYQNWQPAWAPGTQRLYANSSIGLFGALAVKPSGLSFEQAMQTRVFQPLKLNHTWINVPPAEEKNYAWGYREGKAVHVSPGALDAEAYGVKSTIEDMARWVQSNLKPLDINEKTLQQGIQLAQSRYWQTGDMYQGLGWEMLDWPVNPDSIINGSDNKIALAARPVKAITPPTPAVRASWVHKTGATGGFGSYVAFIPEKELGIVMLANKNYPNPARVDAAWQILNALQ
#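 E. coli AmpC (5.3 nM) in 20 mM phosphate pH 7.0 with 0.01% Triton X-100, preincubated 15 min RT with compound; nitrocefin (2 uL of 800 uM stock) hydrolysis followed by 480 nm absorbance every 20 s over 4 min.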
# SmPrx2 inh – blocks S. mansoni peroxiredoxin 2 enzymatic activity; actives 0.07% (n = 65,000); Potency, µM; AID 448; S. mansoni Prx2 activity coupled to TGR/GSH (TGR is thioredoxin glutathione reductase), NADPH fluorescence loss, qHTS
#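 qHTS, coupled TGR/Prx2 format; 15 min compound preincubation at RT; reaction started with H2O2 (2.5 mM aliquot); kinetic NADPH fluorescence decrease, ex 365/em 450 nm.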
# AmpC inh no det – inhibitors of E. coli AmpC beta-lactamase without detergent. Potency, µM (top dose mostly 28.7 µM). AmpC nitrocefin hydrolysis, absorbance 480 nm, no detergent. P00811. actives 1.8% (n = 71,000). AID 585
#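 AmpC in 20 mM phosphate buffer pH 7.0 was preincubated 15 min at room temperature with compounds. Nitrocefin (800 uM stock) was then added and hydrolysis followed at 480 nm every 20 s for 4 min.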
# Hits are given with their value; – = inactive; ? = inconclusive; · = no result shown; [ ] = dose if it differs, or a comment. Unless noted, calls follow the shape of the full dose curve.
SMILES,Anthrax LT inh,AmpC det inh,SmPrx2 inh,AmpC inh no det
Cc1cc(C)n(CCc2nc(-c3cc4ccccc4o3)cs2)n1,25µM,–,–,–
Oc1cccc(Nc2nc(NCC3CCCO3)c3ccccc3n2)c1 (stereo not drawn),–,–,–,10µM
CN(C)c1ccc(-c2nc(-n3ccnc3)c3ccccc3n2)cc1,?,–,–,–
Cc1c(Cc2ccccc2)c(=O)oc2cc(OCc3nn[nH]n3)ccc12,?,–,–,10µM[single pt active]
CC(C)=NOCc1cccc(-c2cc(-c3ccccc3)no2)c1,–[8 µM],·,·,·
O=C(Nc1nc(-c2cccs2)cs1)c1cccc(S(=O)(=O)N2CCCCC2)c1,?,–,–,7.94µM
CN(C)CCNC(=O)c1cc2c(=O)n(C)c3ccccc3c2n1C,13µM,–,–,?
COc1ccc(-c2noc(C3CCCN(C(=O)CCc4ccccc4)C3)n2)cc1 (stereo not drawn),–,–,–,–
Nc1ccc(N2CCCCC2)cc1N1CCCCC1,–,–,–,–
Oc1c(Cl)c(Cl)c(Cl)c(Cl)c1Cl (tested in a mixture with another compound),–[8 µM],–[5.75 µM],–,–[5.75 µM]
CN(C)c1ccc2c(c1)OC(N)=C(C#N)C2c1cccc(F)c1 (stereo not drawn),6.3µM,–,·,–
Cn1c(=O)oc2cc(S(=O)(=O)N3CCCC(C(=O)NCc4ccc5c(c4)OCO5)C3)ccc21 (stereo not drawn),–,–,–,3.98µM[single pt active]
CCCOc1cccc(C(=O)Nc2cccc(NC(=O)c3ccco3)c2)c1,5µM,–,·,–
CC(C)NC(=O)N1CCC2(CC1)CCN(C(=O)c1cc(C(F)(F)F)cc(C(F)(F)F)c1)CC2,?,–,–,–
O=C(Nc1ccccc1-c1nc2ccccc2o1)c1ccc2c(c1)OCCO2,–,–,–,–
C=CC(C)(C)c1[nH]c2ccccc2c1C1=C(O)C(=O)C(c2c[nH]c3c(CC=C(C)C)cccc23)=C(O)C1=O,25µM,?,–,?
COCCN(CCOC)c1nc(C)nc2c1nc(-c1ccccc1)n2CCN(C)C,–,–,·,–
O=C1c2ccccc2C(Nc2ccc(Cl)cn2)N1c1cccnc1 (stereo not drawn),–,–,–,4µM[single pt active]
C=C[C@@]1(C)CC(=O)[C@@]2(O)[C@@]3(C)[C@@H](O)CCC(C)(C)[C@@H]3[C@H](O)[C@H](OC(C)=O)[C@@]2(C)O1,–,–,–,–
Cc1c2ccncc2c(C)c2c1[nH]c1ccccc12,5.01µM,–,–,–
Cc1ccc(NC(=O)C2CCCN(S(=O)(=O)c3ccc4c(c3)oc(=O)n4C)C2)nc1 (stereo not drawn),–,–,–,3.98µM[single pt active]
Cn1c(C(=O)N2CCN(c3ccccc3F)CC2)cc2c(=O)n(C)c3ccccc3c21,–,–,–,3.98µM[single pt active]
COc1ccccc1-c1ccc2ncnc(N3CCN(C)CC3)c2c1,?,–,–,–
CCOc1ccc(CN2C(=O)CCC2(C)C(=O)NCc2cccnc2)cc1 (stereo not drawn),–,–,–,–
COc1nc(Nc2cccc(C(F)(F)F)c2)nc(OC)n1,–,–,–,–
SMILES,Anthrax LT inh,AmpC det inh,SmPrx2 inh,AmpC inh no det
Cl.Cl.Cl.Cl.Cl.Cl.N.N.N.N.NNNNN.NNNNN.O.O.[Ru].[Ru].[Ru],–,–,–,5µM
COCCCNC(=O)c1cc2c(=O)n(C)c3ccccc3c2n1C,–,–,–,4µM[single pt active]
Cc1ccc(Cn2ccc(NC(=O)c3cc(CC(C)C)on3)n2)cc1,?,–,–,4µM[single pt active]
CN1CCN(c2ncc3nc(-c4cn(C)c5ccccc45)c(=O)n(CCC#N)c3n2)CC1,?,–,–,–
CN(C)c1oc(-c2ccccc2Cl)nc1C#N,–,–,·,–
COc1ccc(CCNc2oc(-c3ccc(C)cc3)nc2C#N)cc1OC,–,–,–,3.98µM[single pt active]
O=c1cnc2cnc(N3CCNCC3)nc2n1Cc1ccc(F)cc1,?,–,–,–
c1cc(NC2CC2)nc(-c2ccoc2)n1,?,–,–,–
CCOc1ccccc1-n1nnnc1SCC(=O)Nc1cc2oc3ccccc3c2cc1OC,?,–,–,6.3µM
NCC[C@H](O)C(=O)N[C@H]1C[C@@H](N)[C@@H](O[C@H]2O[C@@H](CN)[C@@H](O)[C@@H](O)[C@@H]2O)[C@@H](O)[C@@H]1O[C@H]1O[C@@H](CO)[C@@H](O)[C@@H](N)[C@@H]1O,–[3.58 µM],–,–,–
CC(=O)NCCn1c(SCC#N)nc2ccccc2c1=O,?,–,–,–
Cc1ccc([N+](=O)[O-])c(N)c1,–,–,·,–
Cc1ccc(Cn2ccc(NC(=O)c3cc(-c4ccc(Cl)cc4)on3)n2)cc1,–,–,–,–
O=C(Nc1ccc(CN2CCOCC2)cc1)c1ccc(-c2ccc(Br)cc2)o1,12.6µM,–,–,–
CCCCCC(=O)O[C@H](CC(=O)O)C[N+](C)(C)C,–,–,–,–
COc1cc2c(=O)n(Cc3ccco3)c(=O)n(CC(=O)c3ccc(Br)cc3)c2cc1OC,–,–,–,–
Cc1ccc(-c2csc(NC(=O)c3cccc(S(=O)(=O)N4CCN(C)CC4)c3)n2)cc1,–,–,–,–
CCOC(=O)CCc1c(C)c2ccc(OCc3nn[nH]n3)cc2oc1=O,?,–,–,–
COc1ccc(Cl)cc1NC(=O)CSc1ncnc2c1oc1ccccc12,?,–,–,13µM[single pt active]
CC1=NN(c2ccc(S(=O)(=O)O)cc2)C(=O)/C1=C\c1ccc(Cl)cc1,–[8 µM],–[5.75 µM],–,–[5.75 µM]
Nc1ncnc2c1nc(Sc1ccc(Cl)cc1)n2[C@@H]1O[C@H]2COP(=O)(O)O[C@@H]2[C@H]1O,–,–,–,–
N#CCSc1nc2ccccc2c(=O)n1CCC(=O)NCCc1ccccc1,–,–,–,15.8µM[single pt active]
Clc1ccc(-c2nnc(N3CCCC3)nn2)cc1,·,–,–,10µM
CN(Cc1ccccc1)c1oc(-c2ccco2)nc1C#N,10µM,–,–,–
COc1cccc(-c2csc(N3CCN(C(=O)C4CCCCC4)CC3)n2)c1,10µM,–,–,–
SMILES,Anthrax LT inh,AmpC det inh,SmPrx2 inh,AmpC inh no det
CCOc1ccccc1-n1nnnc1SCC(=O)Nc1cc(C)on1,–,–,–,–
COc1cc2c(cc1OC)-c1c(OC)c(OC)c(CO)c3c1[C@H](C2)N(C)CC3,–,–,–,–
O=C=Nc1ccc(Cc2ccc(N=C=O)cc2)cc1 (tested in a mixture with another compound),–[8 µM],–[5.75 µM],–,–[5.75 µM]
CC1Cc2ccccc2N1C(=O)CSc1nnc(NC(=O)Cc2cccs2)s1 (stereo not drawn),?,–,–,13µM[single pt active]
COC(=O)[C@H](NC(=O)c1cc(-c2ccccc2)nc2ccccc12)c1ccccc1,5.01µM,–,–,–
Oc1ccc(Nc2nc(N3CCCC3)c3ccccc3n2)cc1,12.6µM,–,–,?
c1cncc(CNc2cc(-c3ccc4c(c3)OCO4)ncn2)c1,–,–,–,–
N#CC1=C(N)Oc2cc(O)ccc2C1c1cccs1 (stereo not drawn),–,–,·,–
CC(=O)NCCc1c[nH]c2ccccc12,–,–,–,–
CN1CCN(c2ccc(N)c(N3CCN(C)CC3)c2)CC1,12.6µM,–,–,–
O=C(c1ccncc1)N1CCC2(CCN(Cc3ccccc3)CC2)CC1,?,–,–,–
O=S(=O)(c1ccccc1)N1CCC2(CCCN(c3ccncc3)C2)CC1,1µM,–,–,–
